Source: PubChem BioAssay (several laboratories)
Shown are actives, neighbours in structure and some others; about 9.6% of the full set was active somewhere.
PTEN del growth: PTEN-deleted cell growth suppression; viability, % at 10 µM; hit rate 1.2% among 140,000; HCT116 PTEN-null viability, CellTiter-Glo, 60 h; active compounds read low;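 active = viability at or below a set limit, 4 SD under the median of all tested compounds, cut at about 3.7% in these data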;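 also: PTEN knockout HCT116 line with beta catenin targeted HCT116 as companion control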
bCat KO growth: beta-catenin-lacking colon tumor cell growth suppression. viability, % at 10 µM. hit rate 1.5% among 140,000. HCT116 beta-catenin knockout viability, CellTiter-Glo, 60 h; active compounds read low. AID 818;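 active = viability at or under a set limit, the compound median less 4 SD, cut at about 6% in these data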;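 also: 0% = Hyamine 1622 control at 20 µM and 100% = untreated cell control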
Autophagy mod: alters autophagy in cells. MEF GFP-LC3 puncta imaging; test concentration mostly 10 µM. AID 463193. hit rate 0.98% among 190,000. calls only at 10 µM (by protocol);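 active = percentage of spot-positive cells more than 3 SD above its plate mean, without a fluorescence outlier flag or 80% toxicity; inconclusive = no clear call, values can overlap the other calls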;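 also: spot-positive cell cutoff set from DMSO-treated cells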
Insulin prom up: MIN6 insulin promoter up-regulation; z-score at 5 µM; MIN6 insulin promoter-GFP reporter, high-content imaging; active compounds read high; hit rate 0.3% among 190,000; AID 1625;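 active = z-score above 3 at 5 µM with at least 500 cells counted in the well; inconclusive = wells under 500 cells, flagged as cytotoxic or low count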
INS promoter inh: TRM-6 insulin promoter activity inhibition; TRM-6 cells (human fetal islet line), insulin promoter-eGFP reporter, imaging; reporter expression induced with tamoxifen; inhibition, % at 2 µM; hit rate 0.9% among 130,000; AID 1273;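 active = inhibition above the mean plus 3 SD, with well images judged a real hit on visual review, cut at about 60% in these data, passing the limit was not always enough; inconclusive = inhibition over the cutoff but images rejected on review; inactive = inhibition not above the cutoff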
Lmaj promast: Leishmania major promastigote growth inhibition; Leishmania major promastigotes, resazurin fluorescence viability; inhibition, % at 10 µM; hit rate 9% among 200,000; AID 1063; in the data active = inhibition above about 50%;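 also: promastigotes grown with compound for 44 hours at 28 °C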
* marks the source's active call; other numbers are inactive results; i = inactive; ? = inconclusive; / = no result shown; + = active, no number.

SMILES | PTEN del growth | bCat KO growth | Autophagy mod | Insulin prom up | INS promoter inh | Lmaj promast
CCCc1cc(=O)[nH]c(SCC(=O)c2ccc(S(=O)(=O)N3CCCC3)cc2)n1 | 102 | 92 | i | / | / | 20
CC(Sc1ccc2c(c1)OCCO2)C(=O)Nc1ccc2c(c1)OCO2 (centres undefined) | 97 | 93 | i | -0.1 | / | -2
COc1ccc(CN2CCN(C(=O)c3ccc4nc(N5CCOCC5)sc4c3)CC2)c(OC)c1OC | / | / | i | -1.2 | -29 | 6
CCc1ccccc1NC(=S)N(CCCN1CCOCC1)Cc1cccs1 | 94 | 88 | i | 0.07 | 17 | 7
O=C(CC(NCc1ccccn1)C(=O)O)Nc1ccccc1Cl (centres undefined) | / | / | i | 1.2 | 18 | -9
COc1cc(NC(=O)c2ncn[nH]2)cc(OC)c1OC | 97 | 78 | i | -0.04 | 6 | -6
CC1(C)[C@H]2CC=C(CN3CCC(N4CCC(C(=O)N5CCCC5)CC4)CC3)[C@@H]1C2 | / | / | i | -1 | / | 89*
Cc1ccc(S(=O)(=O)N(C)Cc2ccc(C(=O)N/N=C/c3ccc(OC(F)F)cc3OC(F)F)cc2)cc1 | 44 | 36 | i | / | -13 | 55*
COc1ccc2c(c1)c1nnc(SCC(=O)N3CCCCC3C)nc1n2C (centres undefined) | 100 | 95 | i | -0.7 | / | 85*
CCN(CC)c1ccc(C(=O)OCc2cc(=O)oc3cc(O)ccc23)cc1 | 0.2* | 0.9* | i | -0.55 | 33 | 12
COc1ccccc1OCCC(=O)Nc1cccc(S(=O)(=O)N2CCCCC2)c1 | 84 | 81 | i | 0.57 | -21 | 5
CCN(CC)CCn1c(-c2ccccc2)nc(=S)c2c1CC(C)(C)OC2 | 101 | 94 | i | -0.78 | -32 | -2
CC(C)(C)c1ccc(/C=N/NC(=O)c2ccccn2)cc1 | / | / | i | 0.44 | / | 2
CC(=O)N1CCN(c2ccccc2NC(=O)COc2cc(C)ccc2C(C)C)CC1 | 42 | 44 | i | -0.57 | -67 | 30
COc1ccc(OCc2cnc(Cl)s2)cc1 | 101 | 100 | i | / | 11 | -4
Nc1ccc(-c2nc3ccc([N+](=O)[O-])cc3[nH]2)cc1 | 81 | 80 | i | -0.34 | 10 | 83*
Cc1cccc(NC(=O)C(=O)N/N=C/c2ccncc2)c1 | / | / | i | 1.5 | / | 0
N=c1n(CC(=O)c2ccc([N+](=O)[O-])cc2)c2ccccc2n1Cc1ccccc1 | 1.8* | 1.7* | i | 0.14 | / | 99*
COC(=O)c1cc2c(s1)CS(=O)C2 (centres undefined) | 98 | 106 | i | / | / | 0
O=C(c1ccc(Cl)c([N+](=O)[O-])c1)N1CCN(Cc2ccc3c(c2)OCO3)CC1 | / | / | i | -0.88 | -121 | 82*
CC(C)n1c(SCC(=O)N2CCN(C(=O)c3ccco3)CC2)nc2c1c(=O)n(C)c(=O)n2C | / | / | / | -0.5 | / | /
Cc1onc(-c2ccccc2Cl)c1C(=O)Nc1c(C)n(C)n(-c2ccccc2)c1=O | 109 | 93 | i | -0.73 | / | 1
COc1ccc2cc3cc(C(=O)NCCCN4CCOCC4)oc3nc2c1 | 81 | 88 | i | / | -6 | 98*
Cc1cccc(Nc2ncc3c(n2)CC(c2ccco2)CC3=O)c1 (centres undefined) | 75 | 82 | i | -0.52 | 30 | 8
Cc1ccc(CN=c2c([N+](=O)[O-])nn(-c3ccc4c(c3)OCCO4)n2O)cc1 | 96 | 102 | i | 0.85 | -21 | 98*
SMILES | PTEN del growth | bCat KO growth | Autophagy mod | Insulin prom up | INS promoter inh | Lmaj promast
COc1ccc(CCN2C(=O)c3cccc4cccc(c34)C2=O)cc1OC | 92 | 92 | i | 0.39 | -8 | -1
Cc1ccc(-n2c(CCc3ccccc3)nnc2SCC(=O)NCc2ccccc2)cc1C | 73 | 79 | i | 1.5 | / | 54*
S=C(Nc1ccccc1Oc1ccccc1)NC1CCCC1 | / | / | i | 0.66 | / | 61*
CCOC(=O)c1ccc(CNC(=O)Cn2nnc(-c3ccccc3)n2)o1 | / | / | i | 0.08 | -100 | 5
CCCc1nc2ccccc2n1CCOc1ccccc1 | 74 | 82 | i | 0.68 | 25 | 10
O=C(CSc1nc2c(sc3ccccc32)c(=O)n1CCCN1CCCC1)NCc1ccco1 | / | / | i | 0.18 | 0 | 95*
COc1cc(C(=O)Nc2ccc(Cl)c(C(F)(F)F)c2)cc(OC)c1OC | 65 | 77 | i | 1.3 | -11 | 80*
COc1ccc([N+](=O)[O-])cc1NC(=O)Cc1ccc(Cl)cc1 | 64 | 63 | i | / | 45 | 48
COc1ccccc1C(c1nnnn1C(C)(C)C)N1CCCCCC1 (centres undefined) | 95 | 84 | i | / | -18 | 26
CCc1ccc2nc(N=C(N)N)nc(C)c2c1 | / | / | i | 0.92 | / | 96*
CCOC(=O)C1(Cc2ccccc2C(F)(F)F)CCN(C(C)CSC)CC1 (centres undefined) | / | / | i | / | / | 76*
Clc1ccc2oc(-c3ccccn3)nc2c1 | 70 | 81 | i | 3* | 37 | -4
Cc1cccc(NC(=S)NCC23C=CC(O2)C2C(=O)N(c4ccc(Cl)cc4)C(=O)C23)c1 (centres undefined) | 89 | 78 | i | -0.54 | 0 | 53*
O=S(=O)(NC1CCCCC1Oc1ccccc1)c1ccc(Cl)cc1 (centres undefined) | 72 | 77 | i | 0.33 | -34 | 75*
CC(=O)c1c(C)nc2ccccc2c1N | 26 | 48 | i | -0.45 | 88* | 96*
CCCc1ccc(OCc2ccc(C(=O)NCc3cccnc3)o2)c(OC)c1 | / | / | i | -1 | -80 | 5
COC(=O)c1ccc(Oc2c(C)oc3c(CN4CCN(C)CC4)c(O)ccc3c2=O)cc1 | 89 | 85 | i | -0.88 | 38 | 100*
CCc1ccc2oc(-c3cc(N)cc(C)c3O)nc2c1 | 73 | 64 | + | -1.5 | -182 | -2
CCOC(=O)c1ccc2ncc(C(=O)OCC)c(Nc3ccc(N4CCOCC4)cc3)c2c1 | 4 | 15 | i | -1.9 | 33 | 74*
O=C(Oc1c(CN2CCOCC2)cc(Cl)c2cccnc12)c1ccc(F)cc1 | 1.9* | 5.0* | i | -0.69 | -5 | 100*
Cc1ccc(Nc2c(-c3ccc(N4CCOCC4)cc3)nc3ncccn23)c(C)c1 | 90 | 82 | i | -1.3 | 76* | 20
